Hits are enriched below; roughly 3% of the tested compounds scored in any of these assays.
FadD28 binding: M. tuberculosis FadD28 bisubstrate binding inhibition. FadD28 bisubstrate probe binding, fluorescence polarization. inhibition, % at 12.5 µM. actives 0.22% (n = 360,000); in the data active = inhibition above about 8.5%, passing the limit was not always enough
BioA inh: inhibitors of Mycobacterium tuberculosis BioA enzyme. purified M. tuberculosis BioA enzyme, plate reader. inhibition, % at 9.99 µM. actives 0.096% (n = 360,000); in the data active = inhibition above about 40%
GDH-TPI counter-1: counter-screen for M. tuberculosis FBA inhibitors: GDH-TPI coupled enzymes | AID 588335 | GDH-TPI coupled enzyme counterscreen, NADH absorbance | inhibition, % at 4.8 µM | actives 1.2% (n = 360,000); in the data active = inhibition above about 30%;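 note: 0% = DMSO wells and 100% = wells lacking the enzyme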
Rv3671c inh: Rv3671c (M. tuberculosis) protease inhibition; inhibition, % at 5.96 µM; AID 2606; actives 0.048% (n = 320,000); in the data active = inhibition above about 38%;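 note: extracellular domain of Rv3671c used as enzyme; 0% = enzyme with DMSO and 100% = no enzyme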
Target sequence (P9WHR9 whole entry, looked up, the tested form may be a part): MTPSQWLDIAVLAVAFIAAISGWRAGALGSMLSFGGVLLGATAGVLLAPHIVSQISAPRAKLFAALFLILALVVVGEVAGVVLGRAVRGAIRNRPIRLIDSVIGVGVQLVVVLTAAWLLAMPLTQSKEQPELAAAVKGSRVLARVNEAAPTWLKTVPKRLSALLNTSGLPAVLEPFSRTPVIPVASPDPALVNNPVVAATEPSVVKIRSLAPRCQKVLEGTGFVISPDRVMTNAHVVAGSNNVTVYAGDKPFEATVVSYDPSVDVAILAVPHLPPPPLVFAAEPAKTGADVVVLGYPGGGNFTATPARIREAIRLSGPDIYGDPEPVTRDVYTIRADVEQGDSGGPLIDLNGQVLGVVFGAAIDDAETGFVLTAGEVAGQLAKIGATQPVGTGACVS
FBA Mtb inh: inhibitors of M. tuberculosis fructose-bisphosphate aldolase | purified M. tuberculosis FBA, fluorescence read-out | inhibition, % at 1 µM | actives 2.3% (n = 360,000) | AID 588726;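 note: 0% = vehicle and 100% = reference inhibitor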
Target sequence (P9WQA3 whole entry, looked up): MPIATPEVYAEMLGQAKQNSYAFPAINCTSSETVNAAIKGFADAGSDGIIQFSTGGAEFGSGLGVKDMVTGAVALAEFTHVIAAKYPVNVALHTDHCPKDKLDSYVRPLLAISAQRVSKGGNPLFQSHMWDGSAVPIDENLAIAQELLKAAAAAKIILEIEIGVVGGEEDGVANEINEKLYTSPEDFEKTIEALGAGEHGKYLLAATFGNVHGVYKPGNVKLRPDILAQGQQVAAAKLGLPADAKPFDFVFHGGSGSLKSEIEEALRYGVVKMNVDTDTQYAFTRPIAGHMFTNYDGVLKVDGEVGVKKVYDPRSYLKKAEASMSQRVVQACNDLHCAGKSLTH
Mtb FBA inh conf: confirmation of M. tuberculosis fructose-bisphosphate aldolase inhibitors | inhibition, % at 1 µM | shares compounds with FBA Mtb inh | actives 78% (n = 5,600) | purified M. tuberculosis FBA, fluorescence read-out;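 note: 0% = vehicle wells and 100% = reference inhibitor wells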
GDH-TPI counter-2: counter-screen for M. tuberculosis FBA inhibitors: GDH-TPI coupled enzyme inhibition; GDH-TPI coupled enzyme counterscreen, fluorescence; shares compounds with FBA Mtb inh; actives 81% (n = 5,600); inhibition, % at 1 µM; in the data active = inhibition above about 10%
An asterisk follows results filed as active; . = no result shown; + = active, no number. Cut-off read from the data, not from the text of the source, unless noted: active = inhibition above about 27%; inactive = the rest.

SMILES | FadD28 binding | BioA inh | GDH-TPI counter-1 | Rv3671c inh | FBA Mtb inh | Mtb FBA inh conf | GDH-TPI counter-2
C[C@@H]1CN([C@H](C)CO)C(=O)c2cccc(NC(=O)C3CC3)c2O[C@H]1CN(C)Cc1ccc(C(=O)Nc2ccccc2N)cc1 | . | 0.3 | . | . | . | . | .
O=C(C[C@H]1C[C@@H]2c3cc(NC(=O)C4CCOCC4)ccc3O[C@@H]2[C@H](CO)O1)NC1CCCC1 | . | -0.4 | . | . | . | . | .
Nc1c(S(=O)(=O)c2cccs2)c2nc3ccccc3nc2n1Cc1ccccc1 | -1.3 | -0.6 | 18.3 | -17.8 | 54.4* | 0.1 | -3.3
Cc1cc(OCC(=O)Nc2ccc(CN3CCOCC3)cc2)c2c(C)c(C)c(=O)oc2c1 | -4.4 | -1.2 | 2.5 | -3.0 | 70.6* | + | +
Cc1oc2c(c(C)cc3oc(=O)c(CC(=O)N[C@H](C(=O)O)C(C)C)c(C)c32)c1C | -0.2 | 2.5 | 3.8 | . | 21.1 | . | .
c1csc(-c2nnc(Cc3cccc4ccccc34)o2)c1 | -1.4 | -1.8 | 12.4 | -4.4 | -0.9 | . | .
Cc1cc2c(=O)cc(-c3ccccc3)oc2c(C(=O)O)c1C | -3.5 | . | . | . | 38.7* | 55.9* | 47.6*
CCOC(=O)CCn1c2nc(C)cc(C)c2c(=O)n1-c1ccccc1 | -0.3 | 0.5 | -2.6 | -0.2 | 28.2* | 48.9* | 40.7*
O=C(NCc1ccccc1Cl)C1=CC=CN2CCS(=O)(=O)N=C12 | -2.4 | -1.7 | 11.0 | -3.4 | 35.8* | + | +
Oc1ccc(/C=N/Nc2nn3cnnc3c3ccccc23)cc1 | -3.6 | . | 16.0 | 1.8 | -3.3 | . | .
CCOP(=O)(OCC)c1nc(-c2ccccc2)oc1NCc1ccccc1 | 2.2 | . | 7.5 | -10.3 | 82.4* | 24.1 | 13.5*
Cc1ccc(-c2cc(-c3ccccc3)c(C#N)c(N)n2)o1 | -4.0 | 0.9 | 8.9 | -2.0 | 28.5* | 148.4* | 125.3*
Cc1ccc(-c2nc3ccccc3[nH]2)s1 | 1.7 | -3.1 | 30.0 | -1.8 | 57.6* | 68.3* | 62.9*
O=P(c1ccccc1)(c1ccccc1)c1nc(-c2ccccc2)oc1NCc1ccccc1 | 0.2 | . | 1.2 | 5.6 | 4.4 | . | .
Nc1ncnc2nc(-c3ccccc3)[nH]c12 | -4.6 | 0.0 | 2.6 | . | 68.7* | 4.0 | -1.6
COc1ccc(OC)c(/C=N\NC(=O)c2cc3c(ccc4ccccc43)o2)c1 | -1.7 | -0.2 | 23.7 | -2.8 | 6.8 | . | .
C[C@H](CO)N1C[C@H](C)[C@H](CN(C)C(=O)Cc2ccccc2)OCCCC[C@H](C)Oc2ccc(NC(=O)c3ccccc3)cc2C1=O | . | -2.1 | . | . | . | . | .
Cc1cc2oc(=O)c(CC(=O)NCCCO)c(C)c2c2occ(C(C)(C)C)c12 | 0.6 | 1.7 | 9.7 | 2.9 | 30.9* | 56.9* | 54.1*
CSCC[C@H](NC(=O)Cc1c(C)c2c(cc(C)c3c(C)coc32)oc1=O)C(=O)O | -1.2 | 0.2 | 4.3 | . | 52.8* | + | 186.8*
N#Cc1c2c(c(NCCCN3CCOCC3)n3c1nc1ccccc13)CCC2 | -0.1 | 1.9 | 13.7 | 6.1 | 27.2* | 52.5* | 59.9*
CC(=O)Nc1cccc(-c2nc3ccccc3[nH]2)c1 | -6.5 | 4.0 | -7.9 | -0.5 | 15.0 | . | .
Cc1nc2nc(-c3ccco3)nn2c(C)c1Cl | -1.8 | -2.0 | 10.1 | -2.7 | 38.4* | 37.0* | 34.5*
CCCC(=O)Nc1ccc2c(c1)C(=O)N(C)C[C@H](OC)[C@H](C)CN(Cc1ccccc1)[C@H](C)CO2 | . | 0.3 | . | . | . | . | .
C[C@H](CO)N1C[C@H](C)[C@@H](CN(C)Cc2cccnc2)Oc2ncc(-c3ccccc3)cc2C1=O | . | 5.4 | . | . | . | . | .
O=c1c2cc(NC(=S)N3CCC(N4CCCCC4)CC3)ccc2nc2n1CCCCC2 | -3.9 | . | -2.5 | 6.9 | 10.1 | . | .
SMILES | FadD28 binding | BioA inh | GDH-TPI counter-1 | Rv3671c inh | FBA Mtb inh | Mtb FBA inh conf | GDH-TPI counter-2
O=C(Nc1nnc(-c2ccc(F)cc2)s1)c1ccco1 | 0.6 | -1.9 | 6.2 | 0.1 | -0.8 | . | .
CCc1cc(=O)oc2cc(C)cc(OC(C)C(=O)NCc3cccnc3)c12 (stereo unspecified) | -0.5 | 0.4 | -3.5 | 6.8 | 105.5* | + | 154.2*
O=c1[nH]c2cc3c(cc2cc1CN(Cc1cccs1)Cc1nnnn1Cc1ccco1)OCCO3 | 0.0 | . | 23.5 | -24.4 | 35.1* | 83.6* | 77.6*
CC(C#N)(NC(=O)COC(=O)c1ccccc1NCCO)C1CC1 (stereo unspecified) | -0.5 | . | 11.3 | 1.4 | 99.4* | 51.7* | 39.1*
CCc1cc2c(CN3CCN(Cc4ccccc4)CC3)cc(=O)oc2cc1O | -2.7 | 1.7 | 7.3 | . | 96.7* | 113.3* | 92.6*
COc1cc(/C=N/Nc2ccc(C(F)(F)F)cn2)ccc1O | -1.1 | . | 22.0 | 5.5 | -1.3 | . | .
N#Cc1cc(Cl)c(NCC2CCCO2)cc1C#N (stereo unspecified) | -2.4 | -2.1 | 21.4 | 5.3 | 37.6* | 76.6* | 65.4*
O=C1CN(Cc2ccccc2)C(=NCc2ccco2)S1 | -1.1 | -0.9 | 3.3 | -1.7 | 27.8* | 183.8* | 162.8*
Cc1cc(OCC(=O)Nc2cccnc2)c2c(C)cc(=O)oc2c1 | -2.8 | 3.5 | 8.9 | 0.8 | 77.5* | -1.6 | -2.4
Cc1cc(OCC(=O)NC2CC(C)(C)NC(C)(C)C2)c2c(C)cc(=O)oc2c1 | -3.1 | -0.1 | 3.0 | -0.4 | 94.0* | 132.1* | 114.1*
CS(=O)(=O)c1ccc2nc(NC(=O)c3ccccc3Cl)sc2c1 | -0.2 | -3.4 | 19.4 | . | -0.9 | . | .
CC(C)Oc1cccc(-c2cc(C(=O)NC(=S)N(C)c3ccccc3C(=O)O)c3ccccc3n2)c1 | -6.1 | . | 12.8 | -3.5 | 42.3* | 5.4 | -4.2
C[C@H](CO)N1C[C@H](C)[C@H](CN(C)S(C)(=O)=O)Oc2c(NC(=O)c3cnccn3)cccc2C1=O | . | -0.5 | . | . | . | . | .
CCOCCCn1c(=NC(C)=O)c(C(=O)OCC)cc2c(=O)n3ccccc3nc21 | -2.7 | 1.7 | 1.7 | 1.5 | 11.8 | . | .
CN(C)C(=O)c1cccc(-c2ccc3c(c2)[C@@H]2[C@@H](CCN2Cc2ccccc2F)[C@H](CO)N3)c1 | . | 12.0 | . | . | . | . | .
CC1=C(C(=O)OCC2CCCO2)C(c2ccncc2)C2=C(CC(C)(C)CC2=O)N1 (stereo unspecified) | -4.5 | -2.1 | -1.0 | 1.0 | 38.2* | 58.5* | 58.1*
C[C@@H]1CN([C@@H](C)CO)C(=O)c2cc(NC(=O)Nc3ccc(C(F)(F)F)cc3)ccc2O[C@@H](C)CCCCO[C@H]1CN(C)C(=O)Nc1cccc2ccccc12 | . | -1.2 | . | . | . | . | .
Cc1c(C)c2ccc(OC(C)C(=O)NCCN3CCOCC3)c(C)c2oc1=O (stereo unspecified) | -3.1 | 6.6 | 9.4 | -1.6 | 47.0* | + | +
CCc1cccc(NC(=O)C2CCCN(c3cnccn3)C2)c1 (stereo unspecified) | -3.6 | 0.7 | 12.6 | 4.0 | 4.3 | . | .
CCc1cc(=S)n2c([nH]c3ccccc32)c1C#N | 3.0 | . | -0.9 | 8.2 | 8.8 | . | .
O=S(=O)(NCc1ccc2c(c1)OCO2)c1ccc(F)c(F)c1 | -0.2 | -0.5 | -5.6 | 4.4 | -0.5 | . | .
O=c1cc(-c2ccco2)oc2c1ccc1ccccc12 | -0.4 | 0.0 | 20.5 | -2.8 | 49.2* | + | +
C=CCn1c(=O)n(CCOC)c(=O)c2sc3ccccc3c21 | 2.9 | -0.9 | 10.6 | 1.7 | 37.5* | 154.8* | 164.3*

Source: PubChem BioAssay
